Results as given in the supplement of paper PMC10646978.
± gives the standard deviation.

What was measured:
Details in all cases: modulator concentration 10 µM
[1] = system: RAW-Dual (murine macrophage reporter line); assay: NF-kB reporter (SEAP) activity fold change vs agonist alone; higher = enhanced NF-kB activity
Method in brief: (§1)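 Overnight stimulation with a PRR agonist followed pre-incubation for 1 hour at 37 °C with compound at 10 μM final. This was done in RAW-Dual murine macrophage reporter cells seeded at 50 000 per well in 384-well plates. NF-κB (SEAP, QUANTI-Blue absorbance at 620 nm) and IRF (Lucia luciferase, QUANTI-Luc luminescence) were read from the supernatant. Each reporter's fold change relative to the mean agonist-only control on the same plate was averaged over replicate plates.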

[2] = system: RAW-Dual (murine macrophage reporter line); assay: IRF reporter (Lucia luciferase) activity fold change vs agonist alone; higher = enhanced IRF activity
Method in brief: as §1

[3] = system: RAW-Dual (murine macrophage reporter line); assay: viability score (confluency relative to resting cells, overnight) (fraction); higher = more viable, active = viable (0.7 or more)
Method in brief: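 Two confluency masks, generated with IncuCyte software over all imaged wells, were applied to IncuCyte images of RAW-Dual macrophages. The cells, in 384-well plates, had been exposed overnight to 10 μM final compound. The viability score is confluency as a fraction of resting cells, and a compound met the cutoff only with both masks above 70% of resting cells.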

[4] = agonist: CpG ODN 1826 0.5 ug/mL

SMILES	NF-kB reporter [1, 4]	NF-kB reporter ([1]; agonist: LPS 0.1 ug/mL)	NF-kB reporter ([1]; agonist: MPLA […])	IRF reporter ([2]; agonist: 3'3'-cGAMP 10 ug/mL)	IRF reporter ([2]; agonist: LPS 0.1 ug/mL)	IRF reporter ([2]; agonist: MPLA […])	viability score [3]
O=C(O)/C=C/c1ccc(Cn2ccnc2)cc1	0.812 ± 0.079	0.873 ± 0.05	1.07 ± 0.093	1.02 ± 0.062	1.16 ± 0.067	1.13 ± 0.12	1.01 (active)
CC(NC(=O)c1nc2ccccc2[nH]1)c1ccc(Br)cc1 (centres undefined)	1.07 ± 0.11	0.938 ± 0.061	0.985 ± 0.047	1 ± 0.14	1 ± 0.073	1.13 ± 0.19	1 (active)
CN(C)CCOC(C)(c1ccccc1)c1ccccn1.O=C(O)CCC(=O)O (centres undefined)	0.876 ± 0.12	1.25 ± 0.39	0.954 ± 0.067	0.862 ± 0.029	1.41 ± 0.33	1.16 ± 0.15	1 (active)
COc1ccccc1Cn1c(SC)nc2c(-c3ccccc3)c[nH]c2c1=O	1.51 ± 0.064	0.889 ± 0.11	0.997 ± 0.053	0.114 ± 0.0059	1.05 ± 0.19	1.41 ± 0.36	0.948 (active)
Clc1ccc(CN2CCN(CCn3ccnc3-c3ccccc3)CC2)cc1	0.584 ± 0.055	1.29 ± 0.12	1.37 ± 0.2	0.841 ± 0.042	1.27 ± 0.086	1.13 ± 0.22	0.993 (active)
COc1c(Cl)cc(C(=O)Nc2cccc(NC(=O)c3ccco3)c2)cc1Cl	1.15 ± 0.098	1.01 ± 0.056	0.682 ± 0.043	0.858 ± 0.022	1.1 ± 0.11	0.956 ± 0.29	1.01 (active)
C[N+]1(C)CCC(OC(=O)C(O)(c2ccccc2)C2CCCC2)C1 (centres undefined) [Prestw-746]	0.923 ± 0.061	0.998 ± 0.066	0.943 ± 0.062	0.949 ± 0.031	1.24 ± 0.16	1.13 ± 0.17	1.01 (active)
Oc1ccccc1-c1cc(C(F)(F)F)on1	1.02 ± 0.08	0.982 ± 0.068	0.956 ± 0.096	0.349 ± 0.023	1.06 ± 0.066	1.12 ± 0.1	0.361 (inactive)
Cc1ccc(NC(=O)Nc2c(C)nc(N3CCN(C)CC3)nc2C)cc1F	0.993 ± 0.049	1.03 ± 0.11	0.818 ± 0.037	0.925 ± 0.046	1.21 ± 0.083	1.17 ± 0.15	0.97 (active)
CNc1ncnc2c1ncn2[C@@H]1O[C@H](CO)[C@@H](O)[C@H]1O [Prestw-338]	0.931 ± 0.073	0.929 ± 0.09	1.16 ± 0.15	1.15 ± 0.043	1.25 ± 0.17	1.33 ± 0.25	1.05 (active)
CCOC(=O)C1=C[C@]2(CC)CCCN3CCc4c(n1c1ccccc41)[C@@H]32	0.825 ± 0.057	0.946 ± 0.077	0.994 ± 0.07	0.998 ± 0.045	1.21 ± 0.15	1.4 ± 0.46	0.949 (active)
Cc1cccc(Sc2nccn3c(=O)n(CC(=O)N4CCN(c5ccccc5)CC4)nc23)c1	0.924 ± 0.081	0.589 ± 0.067	0.664 ± 0.043	0.28 ± 0.024	0.6 ± 0.041	0.733 ± 0.12	0.983 (active)
